“And” between values parts separate entries of the source, which are not always exact repeats. Equal entries are not always repeated. Records with an inconclusive call do not appear. The source made the active and inactive calls. How the source made its calls: active means hit-call score of the fitted dose curve at least 0.9, where 1 is the maximum; inconclusive means response in the unintended direction; inactive means score below 0.9.
Target: AR (gene 367) (UniProt P10275)
Experiment: ACEA_AR_agonist_80hr: ACEA Biosciences xCELLigence Real-Time Cell Analysis on Androgen Receptor Agonism for Proliferation (AID 2283783);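 further: hits increase impedance growth signal above DMSO baseline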
Outline: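 22Rv1 human prostate cancer cells were seeded after preconditioning in assay medium and monitored overnight, then dosed in an eight-point 1:4 dilution series from 100 uM (≤0.5% DMSO). Impedance-based growth was read at 80 h, gain-of-signal versus DMSO.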

AR (gene 367), sequence (P10275 whole entry, looked up): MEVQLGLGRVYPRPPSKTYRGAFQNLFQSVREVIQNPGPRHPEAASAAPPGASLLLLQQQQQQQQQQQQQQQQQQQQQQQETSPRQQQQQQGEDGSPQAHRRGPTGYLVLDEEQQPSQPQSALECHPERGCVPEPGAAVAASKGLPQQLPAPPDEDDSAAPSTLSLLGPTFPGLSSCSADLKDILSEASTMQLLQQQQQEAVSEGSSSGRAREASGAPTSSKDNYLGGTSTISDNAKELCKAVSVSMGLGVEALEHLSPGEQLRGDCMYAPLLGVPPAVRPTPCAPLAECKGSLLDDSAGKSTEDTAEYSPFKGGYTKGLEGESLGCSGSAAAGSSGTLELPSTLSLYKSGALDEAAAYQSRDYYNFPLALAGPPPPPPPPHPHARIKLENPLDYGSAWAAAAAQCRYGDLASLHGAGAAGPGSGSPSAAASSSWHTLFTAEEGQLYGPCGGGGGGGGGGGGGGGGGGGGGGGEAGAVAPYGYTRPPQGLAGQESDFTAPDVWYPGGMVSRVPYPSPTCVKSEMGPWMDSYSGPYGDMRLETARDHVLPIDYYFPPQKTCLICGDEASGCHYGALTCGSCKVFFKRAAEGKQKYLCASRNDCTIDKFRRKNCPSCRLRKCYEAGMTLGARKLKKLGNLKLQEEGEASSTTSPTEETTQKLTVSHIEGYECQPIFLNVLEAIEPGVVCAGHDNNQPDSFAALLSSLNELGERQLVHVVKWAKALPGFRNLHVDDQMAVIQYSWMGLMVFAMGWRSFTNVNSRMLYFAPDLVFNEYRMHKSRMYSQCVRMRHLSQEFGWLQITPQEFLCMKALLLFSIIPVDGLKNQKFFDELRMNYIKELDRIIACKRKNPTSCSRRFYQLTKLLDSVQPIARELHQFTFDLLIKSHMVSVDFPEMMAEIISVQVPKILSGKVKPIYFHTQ

Compound	outcome	AC50
Cc1ccccc1CO[C@@H]1C[C@@]2(C(C)C)CC[C@]1(C)O2	inactive	
CCC(=O)O[C@H]1CC[C@H]2[C@@H]3CCC4=CC(=O)CC[C@]4(C)[C@H]3CC[C@]12C		0.207 nM (active) and 0.285 nM (active) and 0.61 nM (active)
CCOC(=O)C(O)(c1ccc(Cl)cc1)c1ccc(Cl)cc1	inactive	
